Measured values from article PMC7862700, “An all-to-all approach to the identification of sequence-specific readers for epigenetic DNA modifications on cytosine”.

Each sequence was assayed against T1, ERF (Homo sapiens, UniProt P50548 1-548) (assay: DAPPL (digital affinity profiling via proximity ligation, sequencing); 10 mM Tris-HCl pH 7.5, 50 mM NaCl, 1 mM DTT, 4% glycerol, room temperature, 30 min; GST-TFs on glutathione beads, 16-mer random dsDNA library, 0.1% formaldehyde crosslink after washing; high values mean tight binding). Conditions: protein: recombinant; tags: N-terminal GST; dsDNA, one strand shown.
T1 sequence: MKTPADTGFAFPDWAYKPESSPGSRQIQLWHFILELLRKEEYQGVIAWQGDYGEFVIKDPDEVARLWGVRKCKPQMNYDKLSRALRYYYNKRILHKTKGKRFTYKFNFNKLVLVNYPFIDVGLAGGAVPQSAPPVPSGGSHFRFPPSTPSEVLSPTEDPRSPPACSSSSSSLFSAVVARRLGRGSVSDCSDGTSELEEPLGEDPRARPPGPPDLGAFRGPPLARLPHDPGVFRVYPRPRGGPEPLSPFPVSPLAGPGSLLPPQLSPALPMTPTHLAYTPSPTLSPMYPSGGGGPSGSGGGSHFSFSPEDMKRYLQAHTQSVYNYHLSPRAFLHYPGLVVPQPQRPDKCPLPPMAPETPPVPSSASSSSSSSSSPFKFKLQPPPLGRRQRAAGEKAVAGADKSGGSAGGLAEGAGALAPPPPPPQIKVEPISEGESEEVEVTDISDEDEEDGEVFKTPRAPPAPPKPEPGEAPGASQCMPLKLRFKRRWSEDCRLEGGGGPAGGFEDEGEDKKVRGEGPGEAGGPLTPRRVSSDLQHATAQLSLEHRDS
Method in brief: (§1)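 The binding signal reported is, for every hexamer, its read frequency for a factor over its read frequency for the tag-only sample. Reads came from pools of yeast-expressed, GST-fused human transcription factors on glutathione beads, barcoded with DNA and mixed with that sample, which were incubated with 200 nmole of a random double-stranded 16-mer DNA library in Tris/NaCl/DTT/glycerol buffer at room temperature for 30 min. After washing, the pools were crosslinked with 0.1% formaldehyde, proximity-ligated with BsaI/T4 ligase for 1 h at 37 °C, PCR-amplified and sequenced on an Illumina NextSeq500.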
For TGGATA, the binding signal was 1 fold enrichment (6-mer frequency, TF over GST control).
With ATAAGA the binding signal was 1.14 fold enrichment (6-mer frequency, TF over GST control).
CTAGAA was tested, and the binding signal was 1.28 fold enrichment (6-mer frequency, TF over GST control).
In the case of GATCTA, the binding signal is reported as 1.04 fold enrichment (6-mer frequency, TF over GST control).
For GCTAGT, the binding signal was 1.01 fold enrichment (6-mer frequency, TF over GST control).
AGATCT was tested, and the binding signal was 1.05 fold enrichment (6-mer frequency, TF over GST control).
With AGCTAG the binding signal was 1.08 fold enrichment (6-mer frequency, TF over GST control).
For TAAGGG, the binding signal was 1.01 fold enrichment (6-mer frequency, TF over GST control).
CTTAAG was tested, and the binding signal was 1.07 fold enrichment (6-mer frequency, TF over GST control).
With AGTCTC the binding signal was 1.04 fold enrichment (6-mer frequency, TF over GST control).
In the case of TGAAGA, the binding signal is reported as 1.09 fold enrichment (6-mer frequency, TF over GST control).
TGATTA was tested, and the binding signal was 1.16 fold enrichment (6-mer frequency, TF over GST control).
TCGAGC was tested, and the binding signal was 1.03 fold enrichment (6-mer frequency, TF over GST control).
With TGATAG the binding signal was 1.04 fold enrichment (6-mer frequency, TF over GST control).
GCCCGA was tested, and the binding signal was 1.05 fold enrichment (6-mer frequency, TF over GST control).
With GTTCGC the binding signal was 1.18 fold enrichment (6-mer frequency, TF over GST control).
TTAGAT was tested, and the binding signal was 1.21 fold enrichment (6-mer frequency, TF over GST control).
For TTGCCA, the binding signal was 1.23 fold enrichment (6-mer frequency, TF over GST control).
For TCAATC, the binding signal was 1.09 fold enrichment (6-mer frequency, TF over GST control).
With TCTAGA the binding signal was 1.03 fold enrichment (6-mer frequency, TF over GST control).
With CTAGCC the binding signal was 1.13 fold enrichment (6-mer frequency, TF over GST control).
TAGACT was tested, and the binding signal was 1.07 fold enrichment (6-mer frequency, TF over GST control).
For TTAAGA, the binding signal was 1.08 fold enrichment (6-mer frequency, TF over GST control).
With GCTGGT the binding signal was 1.14 fold enrichment (6-mer frequency, TF over GST control).
CGTTTA was tested, and the binding signal was 1.05 fold enrichment (6-mer frequency, TF over GST control).
In the case of GATCAA, the binding signal is reported as 1.02 fold enrichment (6-mer frequency, TF over GST control).
With CGTCTG the binding signal was 1.11 fold enrichment (6-mer frequency, TF over GST control).

The sequences below were run against T2, ETV3L (Homo sapiens, UniProt Q6ZN32 1-361) in the same assay as above. Conditions: protein: recombinant; tags: N-terminal GST; dsDNA, one strand shown.
T2 sequence: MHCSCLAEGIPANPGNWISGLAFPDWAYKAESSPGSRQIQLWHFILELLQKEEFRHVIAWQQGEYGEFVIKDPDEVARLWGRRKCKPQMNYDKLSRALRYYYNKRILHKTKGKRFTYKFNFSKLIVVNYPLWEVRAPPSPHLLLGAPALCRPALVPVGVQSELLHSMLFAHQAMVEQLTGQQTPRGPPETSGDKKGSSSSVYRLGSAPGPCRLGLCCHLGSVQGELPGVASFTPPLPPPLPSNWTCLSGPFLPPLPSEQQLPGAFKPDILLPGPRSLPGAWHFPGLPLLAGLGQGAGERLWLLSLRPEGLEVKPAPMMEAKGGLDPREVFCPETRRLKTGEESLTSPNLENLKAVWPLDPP
Method in brief: as §1
ACCTAG was tested, and the binding signal was 1.05 fold enrichment (6-mer frequency, TF over GST control).
With TGGATA the binding signal was 1.04 fold enrichment (6-mer frequency, TF over GST control).
In the case of ATAAGA, the binding signal is reported as 1.05 fold enrichment (6-mer frequency, TF over GST control).
For CTAGAA, the binding signal was 1.03 fold enrichment (6-mer frequency, TF over GST control).
GATCTA was tested, and the binding signal was 1.03 fold enrichment (6-mer frequency, TF over GST control).
GCTAGT was tested, and the binding signal was 1 fold enrichment (6-mer frequency, TF over GST control).
AGCTAG was tested, and the binding signal was 1.11 fold enrichment (6-mer frequency, TF over GST control).
In the case of CTTAAG, the binding signal is reported as 1.08 fold enrichment (6-mer frequency, TF over GST control).
TAAAGG was tested, and the binding signal was 1.04 fold enrichment (6-mer frequency, TF over GST control).
With AGTCTC the binding signal was 1.06 fold enrichment (6-mer frequency, TF over GST control).
TGATTA was tested, and the binding signal was 1.07 fold enrichment (6-mer frequency, TF over GST control).
For TAGATA, the binding signal was 1.12 fold enrichment (6-mer frequency, TF over GST control).
For TCGAGC, the binding signal was 1.15 fold enrichment (6-mer frequency, TF over GST control).
With CCCCAG the binding signal was 1.11 fold enrichment (6-mer frequency, TF over GST control).
TGATAG was tested, and the binding signal was 1.05 fold enrichment (6-mer frequency, TF over GST control).
With GCCCGA the binding signal was 1.01 fold enrichment (6-mer frequency, TF over GST control).
In the case of GTTCGC, the binding signal is reported as 1.07 fold enrichment (6-mer frequency, TF over GST control).
GGATCT was tested, and the binding signal was 1.06 fold enrichment (6-mer frequency, TF over GST control).
For TTAGAT, the binding signal was 1.04 fold enrichment (6-mer frequency, TF over GST control).
With TTGCCA the binding signal was 1 fold enrichment (6-mer frequency, TF over GST control).
With TCAATC the binding signal was 1.05 fold enrichment (6-mer frequency, TF over GST control).
ATAAGT was tested, and the binding signal was 1.05 fold enrichment (6-mer frequency, TF over GST control).
With TCTAGA the binding signal was 1.03 fold enrichment (6-mer frequency, TF over GST control).
For CTAGCC, the binding signal was 1.06 fold enrichment (6-mer frequency, TF over GST control).
With TAGACT the binding signal was 1 fold enrichment (6-mer frequency, TF over GST control).
For GCTGGT, the binding signal was 1.19 fold enrichment (6-mer frequency, TF over GST control).
With CGTTTA the binding signal was 1.1 fold enrichment (6-mer frequency, TF over GST control).
GATCAA was tested, and the binding signal was 1.1 fold enrichment (6-mer frequency, TF over GST control).
With CGTCTG the binding signal was 1.14 fold enrichment (6-mer frequency, TF over GST control).
CATGCG was tested, and the binding signal was 1.01 fold enrichment (6-mer frequency, TF over GST control).
